Reference: PMC4336329 (PLoS ONE, 2015)
Hit rate of the full screen: of about 310,000 compounds, about 14,000 (4.5%) showed an effect of 50% or more. Effects have a minus sign here. Only a selection was taken, and strong results are over-represented in it overall.

target: human ether-à-go-go-related gene (hERG) potassium channel (human, UniProt Q12809); assay: primary screen, population patch clamp on CHO cells stably expressing hERG; higher = less effect of the substance
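Note: peak tail current of the secondary pulse compared with the same well before compound.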

human ether-à-go-go-related gene (hERG) potassium channel, sequence (Q12809 whole entry, looked up): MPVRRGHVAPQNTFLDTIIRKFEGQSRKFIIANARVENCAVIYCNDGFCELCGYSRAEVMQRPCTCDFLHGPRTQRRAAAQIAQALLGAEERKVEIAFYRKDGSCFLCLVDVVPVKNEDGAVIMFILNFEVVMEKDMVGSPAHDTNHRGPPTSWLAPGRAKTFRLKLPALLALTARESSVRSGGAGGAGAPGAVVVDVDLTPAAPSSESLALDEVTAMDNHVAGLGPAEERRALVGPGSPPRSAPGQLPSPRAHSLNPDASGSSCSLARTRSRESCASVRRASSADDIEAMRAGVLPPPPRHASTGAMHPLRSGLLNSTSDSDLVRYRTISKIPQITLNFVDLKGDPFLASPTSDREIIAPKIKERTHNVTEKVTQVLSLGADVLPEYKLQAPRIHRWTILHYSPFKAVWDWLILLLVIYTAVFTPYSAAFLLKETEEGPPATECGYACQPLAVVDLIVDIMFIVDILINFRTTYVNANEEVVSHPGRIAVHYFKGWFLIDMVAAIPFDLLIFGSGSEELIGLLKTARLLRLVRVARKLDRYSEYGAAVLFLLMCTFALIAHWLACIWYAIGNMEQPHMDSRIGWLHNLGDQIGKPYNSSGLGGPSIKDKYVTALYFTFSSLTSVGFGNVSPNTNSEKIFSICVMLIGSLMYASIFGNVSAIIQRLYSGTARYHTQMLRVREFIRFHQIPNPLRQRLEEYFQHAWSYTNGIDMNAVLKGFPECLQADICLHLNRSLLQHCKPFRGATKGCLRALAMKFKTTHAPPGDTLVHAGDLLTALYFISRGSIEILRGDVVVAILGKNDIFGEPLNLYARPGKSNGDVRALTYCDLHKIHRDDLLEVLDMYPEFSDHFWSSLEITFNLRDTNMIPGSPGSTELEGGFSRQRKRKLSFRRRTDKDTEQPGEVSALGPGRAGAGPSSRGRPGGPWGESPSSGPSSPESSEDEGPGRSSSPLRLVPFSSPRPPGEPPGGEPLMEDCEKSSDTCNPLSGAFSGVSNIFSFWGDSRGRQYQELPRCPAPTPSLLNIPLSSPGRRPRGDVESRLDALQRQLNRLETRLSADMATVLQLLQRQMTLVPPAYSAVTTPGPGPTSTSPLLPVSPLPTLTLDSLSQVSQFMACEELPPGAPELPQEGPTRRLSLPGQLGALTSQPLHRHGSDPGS

| SMILES | hERG current change (%, negative = inhibition) at 10uM |
| --- | --- |
| CN(C)CCNC(=O)c1nn(C)c2c1CCc1ccccc1-2 | -12.4% |
| CS(=O)(=O)Nc1nc2n(n1)C(c1ccc(F)cc1)CC(c1ccccc1)N2 (centres unmarked) | -4.13% |
| CCOC(=O)c1nn(-c2ccccc2)c(=O)c(C#N)c1C | 13.5% |
| C/C(=N\O)C(=O)NCCN1CCCCC1 | -10.2% |
| C=CCn1c(CCNC(=O)c2cccs2)nnc1SCC(=O)Nc1cccc(Cl)c1C | -57.6% |
| COc1cccc(CN(C)C(=O)c2cccnc2SC)c1OC | 9.74% |
| Cc1ccc(C(O)CN2C3=NCCN3c3ccccc32)cc1.Cl (centres unmarked) | -61.1% |
| Cc1c(OC(C)C(=O)NCC(O)c2ccccc2)ccc2c3c(c(=O)oc12)CCC3 (centres unmarked) | -13.3% |
| CCOC(=O)N1CCC(n2c(SCC(=O)NCc3ccccc3)nc3ccccc3c2=O)CC1 | -46.6% |
| COc1ccc(CNC(=O)C2CCN(S(=O)(=O)c3cccc4nonc34)CC2)cc1 | -0.634% |
| O=C1/C(=C/c2ccccc2Cl)N2CCC1CC2 | -14.1% |
| COc1ccc(Cl)cc1NC(=S)NNC(=O)c1cccnc1 | 36.9% |
| CN1CCN(C(=O)c2ccc3nc(-c4ccccc4)c(-c4ccccc4)nc3c2)CC1 | 6.03% |
| O=c1c2ccccc2nc(SCc2cc(F)cc3c2OCOC3)n1Cc1ccco1 | -2.26% |
| CN(C)CCn1c(=O)n(C2CCCCC2)c(=O)c2c3c(sc21)CCCCC3 | -25.3% |
| O=C(NCCN1CCCCC1)Nc1ccc(F)c(Cl)c1 | -33.9% |
| CC(=O)NCCC(=O)Nc1cc(S(=O)(=O)N2CCCCC2)ccc1Oc1ccccc1 | -64.9% |
| CCOC(=O)C1CCN(c2nc3c(C)cccn3c(=O)c2/C=C(\C#N)S(=O)(=O)c2ccccc2)CC1 | -18.1% |
| COc1ccc(CCNC(=O)C2CCN(C(=O)c3cccc(Cl)c3)CC2)cc1OC | 11.5% |

| SMILES | hERG current change (%, negative = inhibition) at 10uM |
| --- | --- |
| CCOC(=O)C1CCN(c2cc(C)nc3ccc(OC)cc23)CC1 | -73.8% |
| CC1(C)CC(=O)c2cc(C(=O)NCc3ccco3)c(=O)n(-c3ccccc3)c2C1 | -19.7% |
| CCCNC(=O)C(=O)N/N=C/c1ccc(OCc2ccccc2)cc1 | 26.9% |
| Cc1c(C(=O)Nc2cccc(Cl)c2)cn2c(nc3ccccc32)c1C#N | 6.75% |
| CC(=O)c1ccc(S(=O)(=O)N2CCCC(N(C)CCc3ccccc3)C2)cc1 (centres unmarked) | -81.2% |
| Cc1c(Cl)cccc1NC(=O)CSc1nc(=O)n(CCCN2CCOCC2)c2c1CCC2 | -47.1% |
| C=CCOC(=O)C1=C[C@H](c2ccc(Br)cc2)[C@@H](CCCO)[C@H](OCC)O1 | -55.3% |
| O=C(Cn1cc(SCc2ccc(Cl)cc2)c2ccccc21)N1CCOCC1 | -53.3% |
| Cc1cnc(C(=O)OCC(=O)N2CCN(C(=O)c3ccco3)CC2)cn1 | -8.85% |
| O=C(Nc1ccccc1)OCC1CCCN2CCCCC12 (centres unmarked) | -39.4% |
| O=c1c2c3c(sc2n(CCN2CCCCC2)c(=O)n1Cc1ccco1)CCCCC3 | -69.1% |
| CCN1C(=O)[C@H]2[C@@H](c3ccc(C)cc3)N3C(=O)N(c4cccc(F)c4)C(=O)[C@@]3(C)[C@H]2C1=O | 3.13% |
| Clc1cccc(OCCN2CCOCC2)c1.O=C(O)C(=O)O | -2.27% |
| CCOc1ccc(N2C(=O)c3ccc(C(=O)OCC(=O)N(CC)C4CCS(=O)(=O)C4)cc3C2=O)cc1 (centres unmarked) | -22.3% |
| COc1ccc(Cl)cc1NC(=O)NCC1CCN(C(=O)OC(C)(C)C)CC1 | 4.67% |
| Cc1ccc(OCC(=O)Nc2cc(-c3nn4c(C)nnc4s3)ccc2C)cc1 | -24.7% |
| COC(=O)c1ccc(N)cc1O | 22% |
| NC(=S)NNc1ccc(Cl)c(Cl)c1 | 16.3% |
| COc1cccc(C(=O)Nc2nnc(-c3ccccc3)s2)c1OC | 4.52% |

| SMILES | hERG current change (%, negative = inhibition) at 10uM |
| --- | --- |
| CC1=NN(C(=O)c2c(Br)cnn2C)C(O)(C(F)(F)F)C1 (centres unmarked) | -24.6% |
| COc1ccccc1N(CC(=O)NCC1CCCO1)C(=O)CNS(=O)(=O)c1ccccc1 (centres unmarked) | -0.369% |
| COc1cccc(CN(C)CC(=O)NNC(=O)c2ccc(Cl)cc2)c1 | -12.5% |
| Cl.OC(COCC1COc2ccccc2O1)CN1CCN(c2ccc(F)cc2)CC1 (centres unmarked) | -79.3% |
| Cc1cccc(N2CC(C(=O)OCc3ccc([N+](=O)[O-])cc3)CC2=O)c1 (centres unmarked) | -64% |
| COc1ccc(CNC(=O)Nc2ccc([N+](=O)[O-])cc2)cc1 | 5.47% |
| O=C(CN1C(=O)NC(c2ccccc2)(c2ccccc2)C1=O)N1CCN(c2ccccc2F)CC1 | -17.4% |
| CC(C)(C)C(=O)Nc1ccc(NC(=O)C(C)(C)C)cc1 | -6.63% |
| Cc1ccc(C(=O)C2CCN(CC(=O)NCc3ccc(F)cc3)CC2)cc1 | -53.3% |
| O=C(c1ccccc1Cc1ccccc1)N1CCN(S(=O)(=O)c2ccccc2)CC1 | -6.88% |
| Cc1ccc(NC(=O)NCCN2CCCCC2)cc1C | -15.8% |
| Cc1oc(-c2cc(F)ccc2F)nc1CN1CCN(c2ncnc3ccccc23)CC1 | -43.6% |
| CN1CCN(C(=O)CCC(=O)c2ccc(F)cc2)CC1 | 8.49% |
| O=C(CSc1ccc(-c2cccs2)nn1)Nc1ccccc1 | -35% |
| O=C(NC12CC3CC(CC(C3)C1)C2)c1cccc(OC(F)F)c1 | -55.2% |
| CCN(CC(=O)Nc1ccc(OC)cc1)CC(=O)Nc1ccc(Cl)cc1F | -6.34% |
| COc1cc2c(cc1NC(=O)c1cccc([N+](=O)[O-])c1)oc1ccccc12 | 1.9% |
| COc1ccc(-c2oc(=O)c3cc(OC)c(OC)cc3c2C(F)(F)F)cc1 | 23.7% |
